Results taken from PubChem BioAssay AID602346 (Broad Institute, 2012).
In all, about 340,000 compounds went through this assay and about 1,200 (0.35%) were called active. Shown is part of a subset that was picked to be rich in actives. A number with no mark means an inactive call. No stated cut-off is given here; in the data, active means inhibition above about 50% (passing the limit was not always enough); inconclusive means no clear call, values can overlap the other calls; inactive means below about 31%.

assay: blockers of Vif multimerization in cells – imaging, HEK293T, single point, primary screen (AID 602346); conditions: Vif self-association by quenched fluorescence, 24 h, at 7.49 µM, active compounds read high

SMILES	inhibition
CC(C)CC1C(=O)N(Cc2cn(Cc3ccco3)nn2)CCS(=O)(=O)N1Cc1ccc(-c2ccc(Cl)c(Cl)c2)cc1 (stereo unspecified)	0.356%
COc1ccc(/C=C/C(=O)c2c(O)cc(OC)cc2OC)cc1	-16.7%
COc1ccc(N/C=C(\C2OC(=O)c3ccccc32)[N+](=O)[O-])cc1 (stereo unspecified)	50.1% (active)
CN(C)C(=O)CCc1ccc2c3c([nH]c2c1)[C@]1(CCc2ccccc2)[C@@H](C(=O)N2CCCCC2)C[C@H](CC(=O)NCCC2=CCCCC2)C(=O)N1CC3	2.36%
COc1ccc(-c2cc(C(F)(F)F)nc(S(C)(=O)=O)n2)cc1OC	90.1% (active)
CC(=O)Nc1ccc(NC(=O)COc2ccccc2C(=O)Nc2cccc(Cl)c2Cl)cc1	146% (active)
COc1ccc(NC(=O)C2Cc3c(-c4ccc5c(c4)OCO5)ccnc3O2)cn1 (stereo unspecified)	-5.58%
CCOC(=O)C1CCCN(C(=O)c2ccc(C)c(F)c2)CC1 (stereo unspecified)	-7.05%
COc1ccc(-c2ccc(CN3C(CC(C)C)C(=O)N(Cc4cn(CC5CCCCC5)nn4)CCS3(=O)=O)cc2)cn1 (stereo unspecified)	-4.05%
CCOC(=O)c1ccccc1NC(=O)COC(=O)C(Cc1c[nH]c2ccccc12)NC(C)=O (stereo unspecified)	1.23%
Cc1cccc(C(=O)NC2CCN(CC(=O)Nc3cccc(Cl)c3)CC2)c1	-0.446%
Cc1cccc(C)c1Cn1c(C)c(C(=O)NCc2cccc(Cl)c2)sc1=O	-0.663%
NC(Cc1ccc(F)cc1)c1csc(Nc2nncc3ccccc23)n1 (stereo unspecified)	-17.9%
CC(=O)Nc1cccc(-c2cc(NC(C)=O)c3ncc(-c4ccccc4)n3c2)c1	18.3%
CC(C)N(C(=O)[C@H]1C[C@H](CC(=O)NCCC2=CCCCC2)C(=O)N2CCc3c([nH]c4cc(CCC(=O)N(C)C)ccc34)[C@]12C)C(C)C	0.666%
CC(=O)Oc1ccc(Cn2c(C)c(C(=O)NCc3ccc(C#N)cc3)sc2=O)cc1	1.95%
Cc1ccc(C(=O)N/C(=C\c2ccc(F)cc2)C(=O)NCCN2CCOCC2)cc1	4.18%
CC1(C(=O)NCC2CCOCC2)Cc2c(-c3cccc(C(N)=O)c3)ccnc2O1 (stereo unspecified)	-1.25%
O=C(NCc1cccnc1)Nc1cccc(NC(=O)NCc2cccnc2)c1F	56% (active)

SMILES	inhibition
COc1ccc(OC)c(NC(=O)COC(=O)Cc2ccsc2)c1	9.67%
O=C1OCC2=C1C(c1ccc(Cl)cc1)c1cc3c(cc1O2)OCO3 (stereo unspecified)	-11.3%
CCc1nc2c(OCCC3CCCCC3)cccn2c1N(C)C(=O)c1ccco1	3.23%
CC[C@@H]1Cc2cc(O)ccc2C2=C1c1ccc(O)cc1C[C@H]2CC	85.1% (active)
CN1CCN(/N=C/c2ccc(-c3ccc([N+](=O)[O-])cc3)o2)CC1	-7.47%
CCN(CC)C(=O)C1=C(C)N(Cc2ccc(C(C)(C)C)cc2)C(=O)C(CC(=O)NCc2cccc3ccccc23)C1 (stereo unspecified)	-1.52%
CC1(C(=O)NCc2ccc(F)c(F)c2)Cc2c(-c3ccc4c(c3)OCO4)ccnc2O1 (stereo unspecified)	-5.82%
CCCN(CCC)c1nc2c(C)cccn2c(=O)c1/C=C1/SC(=S)N(Cc2ccco2)C1=O	146% (active)
COc1cc(NC(=O)c2ccccc2)c(OC)cc1NC(=O)Cc1ccccc1	-4.83%
CCc1nc2ccc(C(=O)NCc3ccc(OC)cc3)cn2c1N(CC)Cc1cccc(Br)c1	4.42%
COc1cc(OC)cc(C(=O)N[C@H](C(=O)NNC(=O)c2ccc(Br)cc2)C(C)C)c1	1.45%
COc1ccc(C(=O)NCc2nnc(SCC(=O)Nc3cccc(OC)c3)o2)cc1	19%
Cc1cccc(CNC(=O)c2sc(=O)n(Cc3ccccc3C)c2C)c1	-3.32%
NC1=CC(=O)C(=O)c2cccnc21	-1.29%
O=C(NC(c1ccc(Cl)cc1)c1cnccn1)C1CCN(Cc2ccc(Cl)cc2)CC1 (stereo unspecified)	26.5%
CC1(C(=O)Nc2cccc(Oc3ccccc3)c2)CCN1Cc1ccccc1Cl (stereo unspecified)	1.11%
N#C/C(=C1\CCCN1)c1nc(-c2ccccc2)cs1	61.4% (active)
COc1ccc(C(C)(O)c2nc(-c3cc(F)cc(F)c3)cs2)cc1 (stereo unspecified)	-4.33%
O=C(c1ccc(N2CCCC2=O)cc1)N1CCN(c2ccc(C(F)(F)F)cc2[N+](=O)[O-])CC1	-4.95%

SMILES	inhibition
N#Cc1cc([N+](=O)[O-])ccc1Oc1cccc(/C=N/NC(=O)c2ccc(Cl)cc2)c1	-18.6%
COc1ccc(C2C(C(C)=O)=C(O)C(=O)N2CCc2c[nH]c3ccccc23)cc1 (stereo unspecified)	-11.5%
COc1ccc(CNC(=O)[C@H](Cc2c[nH]c3ccccc23)NC(C)=O)cc1OC	-6.67%
CC(C)c1cccc(-c2csc(C(O)c3ccccc3)n2)c1 (stereo unspecified)	-7.2%
C=C(C)C(=O)O[C@H]1C/C(C)=C\C(=O)/C=C(\C)[C@H](O)[C@@H]2OC(=O)C(=C)[C@@H]21	136% (active)
C#Cc1cc(N2CCN(C(=O)c3ccoc3)CC2)n2nc(-c3cccc(Cl)c3)cc2n1	-5.39%
CC(=O)c1ccc(Nc2nc(C(N)c3ccccc3)cs2)cc1 (stereo unspecified)	-5.96%
NCCCNC(=S)NCCCN(Cc1ccc(Cl)cc1)c1ccc(Br)cn1	-10.7%
CC(C)Oc1ccc(CN2CCC2(C)C(=O)NCc2ccc(C(F)(F)F)cc2)cc1 (stereo unspecified)	-4.01%
CN(c1ccccc1)S(=O)(=O)c1cc(C(=O)Nc2nc3ccccc3[nH]2)ccc1Cl	-13.9%
CC1CCN(CC(=O)Nc2nccs2)CC1	50.9% (active)
O=C(COC(=O)/C=C/c1ccc(Br)o1)Nc1cccc(S(=O)(=O)N2CCOCC2)c1	72.1% (active)
O=C(OC12CC3CC(CC(C3)C1)C2)c1ccc(NCc2cc(O)ccc2O)cc1	8.83%
Cc1nc2c(OCc3ccc(Cl)cc3)cccn2c1N(C)Cc1cccs1	-12.4%
COc1ccccc1N1CCN(Cc2cc(OC)c3c(c2)OCO3)CC1	-1.02%
Cc1nc2c(OCc3cccc(Cl)c3)cccn2c1N(C)CC1CC1	-11.2%
COc1ccc(CN2CCN(Cc3ccc(OC)c(OC)c3OC)CC2)cc1	-0.337%
Cc1ccc(CNC(=O)c2cccc3c2C(=O)c2ccc(N4CCC(C)CC4)cc2S3(=O)=O)cc1	111% (active)
